Screens as filed in PubChem.
WRN inhibitor: blocks human WRN helicase | WRN helicase unwinding, fluorescent forked duplex, kinetic | Potency, µM (doses to about 114 µM), for inactives: at the top dose activity change, negative = inhibition, hits mostly inhibitors | actives 0.46% (n = 360,000) | AID 651768; further: on the % scale 0 is the no-effect control and ±100 the full control effect; nearly all actives have a fitted effect of over 55% in size
Target sequence (Q14191 whole entry, looked up): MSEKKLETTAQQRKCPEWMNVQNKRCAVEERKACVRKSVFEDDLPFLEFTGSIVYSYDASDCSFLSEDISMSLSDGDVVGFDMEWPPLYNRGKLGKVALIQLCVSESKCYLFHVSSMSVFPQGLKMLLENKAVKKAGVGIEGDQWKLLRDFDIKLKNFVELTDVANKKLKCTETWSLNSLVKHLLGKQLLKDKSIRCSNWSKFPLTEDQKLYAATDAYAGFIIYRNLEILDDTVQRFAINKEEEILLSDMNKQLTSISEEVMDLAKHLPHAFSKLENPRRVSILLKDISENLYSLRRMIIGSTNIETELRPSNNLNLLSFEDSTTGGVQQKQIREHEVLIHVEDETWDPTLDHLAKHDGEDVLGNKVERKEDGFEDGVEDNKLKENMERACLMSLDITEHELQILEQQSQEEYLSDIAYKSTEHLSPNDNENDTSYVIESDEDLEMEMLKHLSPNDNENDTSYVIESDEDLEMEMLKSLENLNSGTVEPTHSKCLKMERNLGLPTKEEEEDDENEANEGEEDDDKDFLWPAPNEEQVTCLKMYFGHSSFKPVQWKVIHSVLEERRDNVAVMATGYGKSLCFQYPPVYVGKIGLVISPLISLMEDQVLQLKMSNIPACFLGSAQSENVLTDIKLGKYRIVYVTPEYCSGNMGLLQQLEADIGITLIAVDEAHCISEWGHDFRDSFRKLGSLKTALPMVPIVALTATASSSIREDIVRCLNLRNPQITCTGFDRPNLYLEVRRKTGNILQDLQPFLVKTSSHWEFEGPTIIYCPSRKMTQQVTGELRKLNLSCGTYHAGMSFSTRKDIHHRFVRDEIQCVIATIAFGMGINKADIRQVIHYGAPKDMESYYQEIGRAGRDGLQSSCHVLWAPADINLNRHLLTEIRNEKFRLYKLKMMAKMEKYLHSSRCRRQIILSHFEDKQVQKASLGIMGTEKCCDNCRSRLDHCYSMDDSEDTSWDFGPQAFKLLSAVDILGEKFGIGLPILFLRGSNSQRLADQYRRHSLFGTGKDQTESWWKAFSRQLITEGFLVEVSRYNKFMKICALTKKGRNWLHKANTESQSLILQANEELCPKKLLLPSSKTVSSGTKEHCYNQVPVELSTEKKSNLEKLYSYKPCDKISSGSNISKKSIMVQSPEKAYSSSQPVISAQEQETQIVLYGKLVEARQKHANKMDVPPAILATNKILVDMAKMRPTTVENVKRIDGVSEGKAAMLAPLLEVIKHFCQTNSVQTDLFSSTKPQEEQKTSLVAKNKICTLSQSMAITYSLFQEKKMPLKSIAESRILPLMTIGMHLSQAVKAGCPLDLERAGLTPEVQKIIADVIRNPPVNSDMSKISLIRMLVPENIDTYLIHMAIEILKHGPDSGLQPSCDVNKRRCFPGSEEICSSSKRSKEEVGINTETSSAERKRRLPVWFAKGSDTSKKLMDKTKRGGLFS
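WRN at 20 nM final was preincubated with compound for 15 min at room temperature; reaction started with 100 nM forked duplex oligonucleotide carrying fluorophore and quencher plus 2 mM ATP (final). Unwinding followed kinetically by red fluorescence (ex 525/em 598 nm).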
FEN1 inhibitor: inhibitors of human flap endonuclease 1; Potency, µM (top dose mostly 114 µM), without a hit: at the top dose activity change, negative = inhibition, hits mostly inhibitors; Recombinant FEN1 flap cleavage, fluorescence, 15 min; AID 588795; P39748; actives 0.35% (n = 390,000); further: on the % scale 0 is the no-effect control and ±100 the full control effect; nearly all actives have a fitted effect of over 65% in size
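FEN1 at 10 nM preincubated with compounds 15 min at room temperature, then flap DNA substrate added at 50 nM final. Signal read at 0 and 15 min; concentration-response fitted with four-parameter Hill equation.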
Pol kappa inh-1: blocks human DNA polymerase kappa activity. Potency, µM (series often up to 107 µM), for inactives: top-dose activity, negative = inhibition, hits mostly inhibitors. AID 588579. Q9UBT6. actives 0.53% (n = 400,000). purified Pol kappa, fluorescent DNA synthesis assay, 10 min; further: on the % scale 0 is the no-effect control and ±100 the full control effect
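Activity was followed as the change in fluorescence between reads at 0 and 10 min after starting the reaction with 50 nM substrate. Beforehand, 10 nM polymerase had been preincubated with compound for 15 min at room temperature.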
POLB inh: blocks human DNA polymerase beta activity; P06746; Pol beta primer extension/strand displacement, fluorescence kinetic; Potency, µM (doses to about 114 µM), inactives show at the top dose activity change, negative = inhibition, usual class: inhibitors; actives 1.3% (n = 340,000); AID 485314; further: on the % scale 0 is the no-effect control and ±100 the full control effect
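Human Pol beta at 10 nM; strand-displacement substrate 50 nM final. Compound exposure 15 min at room temperature before start, reaction 10 min at room temperature.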
Pol eta inh-1: blocks human DNA polymerase eta activity. actives 1.2% (n = 390,000). recombinant Pol eta, fluorescent DNA replication assay. Q9Y253. Potency, µM (doses to about 114 µM), for the others: top-dose activity change, negative = inhibition, most hits filed as inhibitors; further: on the % scale 0 is the no-effect control and ±100 the full control effect
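Pol eta at 10 nM preincubated with compounds 15 min at room temperature; reaction started with fluorescent substrate (50 nM final) and read kinetically at 0 and 10 min.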
Pol iota inh: DNA polymerase iota (human) inhibition; Pol iota fluorescent replication assay, 10 min; Potency, µM (titrated, usually from 115 µM), inactives show at the top dose activity, negative = inhibition, usual class: inhibitors; actives 1% (n = 390,000)
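Fluorescent replication assay read twice, at 0 min and 10 min after adding 50 nM (final) substrate. Enzyme (10 nM) and compounds were first incubated 15 min at room temperature; enzyme-free buffer wells were negative controls.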
TbPGK inh: blocks T. brucei phosphoglycerate kinase; AID 686980; TbPGK coupled GAPDH assay, Kinase-Glo luminescence; Potency, µM (titrated, usually from 57.5 µM), for inactives: top-dose activity change, negative = inhibition, usual class: inhibitors; shares compounds with Pol kappa inh-1; actives 79% (n = 500); further: on the % scale 0 is the no-effect control and ±100 the full control effect; nearly all actives have a fitted effect of over 65% in size
POLI cherry-pick: Human Pol iota inhibitor confirmatory assay. AID 720496. shares compounds with Pol kappa inh-1. Potency, µM, usual class: inhibitors. Pol iota primer extension, TAMRA/BHQ fluorescence. actives 77% (n = 1,500)
Pol kappa inh-2: Pol kappa (human) inhibition, cherry-pick confirmation | shares compounds with Pol eta inh-1 | purified Pol-kappa, fluorescent strand-displacement substrate | Potency, µM, actives largely listed as inhibitors | actives 76% (n = 920)
Pol eta inh-2: Pol eta (human) inhibition, cherry-pick confirmation | shares compounds with Pol eta inh-1 | Pol eta primer extension, TAMRA/BHQ fluorescence, 10 min | Potency, µM, actives largely listed as inhibitors | actives 64% (n = 2,600) | AID 720502
Numbers without * were called inactive; ? = inconclusive; . = not tested or not shown; ! = not active in a repeat; [ ] = remark or other dose. Most compounds without a hit are left out; they make up all but 2.4% or so of the library. The call rests on the fitted dose curve; in most records, active means well fitted curve in the direction sought with a large enough effect; inconclusive means small, poorly fitted or top-dose-only effect, or another doubt; inactive means no such curve, though single readings can be large; an effect the other way counts as inactive or inconclusive. Potency means the concentration at half of the fitted maximal effect.

SMILES	WRN inhibitor	FEN1 inhibitor	Pol kappa inh-1	POLB inh	Pol eta inh-1	Pol iota inh	POLI cherry-pick	Pol eta inh-2	others
CC(=O)NCCCc1ccc(C(=O)COC(=O)CNC(=O)c2ccc3ccccc3c2)cc1	.	-1%	-16%	.	.	19%	.	.
CCCCCn1c(=O)[nH]c2cc(C(=O)NCc3ccc(C)cc3)ccc2c1=O	.	-25%	0%	19%	-6%	4%	.	.
Cc1ccc(CCNC(=O)c2cc3c(s2)-c2ccccc2OC3)cc1	.	?	?	14µM*	?	79µM*	47*	?
Oc1ccc(/C=N/NC(=S)Nc2cccnc2)c(O)c1O	10µM*	4.5µM*	2.2µM*	?	?	?	2.7*	3*	Pol kappa inh-2=3*
COc1cc(/C=C2\C(=N)N3N=C(C(C)C)SC3=NC2=O)ccc1OCCOc1ccc(NC(C)=O)cc1	-18%	3%	-2%	-18%	-6%	-13%	.	.
Cc1cccc(N2CCN(C(=O)C3CCN(S(=O)(=O)Cc4ccccc4)CC3)CC2)c1C	.	1%	-1%	1%	-4%	-14%	.	.
COc1cccc(CN(C(=O)/C=C/c2ccco2)C2CCS(=O)(=O)C2)c1 (stereo not drawn)	-14%	-3%	89µM*	?	?	45µM*	?	?
CN(C)S(=O)(=O)c1cc(NC(=O)COC(=O)/C=C/c2ccco2)ccc1Cl	?	?	32µM*	?	25µM*	?	.	67*	TbPGK inh=-26%
CC[C@H](C)[C@H](NC(=O)[C@H](Cc1ccc(O)cc1)NC(=O)[C@@H](NC(=O)[C@H](CCCN=C(N)N)NC(=O)[C@@H](N)CC(=O)O)C(C)C)C(=O)N[C@@H](Cc1ccc(N)cc1)C(=O)N1CCC[C@H]1C(=O)N[C@@H](Cc1ccccc1)C(=O)O	.	.	17%[60.1 µM]	.	.	.	.	.
O=C1ON=C(c2ccccc2)/C1=C/c1ccc(-c2ccccc2[N+](=O)[O-])o1	?	-3%	-24%	-27%	22µM*	?	?	48*
O=C(c1c(F)c(F)c(F)c(F)c1F)N1CCN(Cc2ccc3c(c2)OCO3)CC1	-5%	0%	11%	.	-4%	-24%	.	.
CCOC(=O)c1c(N)n(-c2ccc(CC)cc2)c2nc3ccccc3nc12	.	6%	-1%	2%	-18%	93%	.	.
CC(=O)N1CCCc2cc(S(=O)(=O)N(C)CC(=O)Nc3ccc(C(C)C)cc3)ccc21	.	-3%	-3%[60.1 µM]	-2%	-18%	23%	.	.
CN1/C(=C/C=C/c2n(C)c3cc([N+](=O)[O-])c([N+](=O)[O-])cc3[n+]2C)C(C)(C)c2ccccc21	?	.	.	.	?	.	.	.	TbPGK inh=?
CCCCC1=CC2=CC(=O)C(C)(OC(=O)C3CCCC3)C(=O)C2=CO1 (stereo not drawn)	?	?	79µM*	-29%	40µM*	50µM*	.	?
Cc1nnc(SCC2=C(C(=O)O)N3C(=O)C(NC(=O)c4cc(F)c(F)cc4Cl)C3SC2)s1 (stereo not drawn)	-6%[11.6 µM]	-1%	?	?	20µM*	?	.	34*
O=C(c1ccccc1)c1ccc(O)c(O)c1O	28µM*	?	22µM*	.	8.9µM*	28µM*	.	.	TbPGK inh=5.8µM*
CCOC(=O)c1sc(NC(=O)c2ccc3nc[nH]c3c2)nc1C	?	-30%	-25%	?	?	?	.	?
COc1cc(Cl)c(C)cc1NC(=O)c1ccc2c(SCC(=O)O)c3c(nc2c1)CCCC3	-33%	-5%	-12%	20µM*!	50µM*!	121%	.	?	Pol kappa inh-2=75*
